High-throughput results from PubChem.
Most compounds without a hit are left out; they make up all but 19% or so of the library.
DT40 TDP1 CPT: qHTS for Inhibitors of human tyrosyl-DNA phosphodiesterase 1 (TDP1): qHTS in cells in presence of CPT. chicken DT40 Tdp1-/-;hTDP1 cells + 20 nM CPT, ATP luminescence, 48 h. Potency, µM (series often up to 46.2 µM), without a hit: at the highest dose activity change, negative = growth inhibition, usual class: inhibitors. 420,000 tested, 12% active. AID 686979, 2013; further: nearly all actives have a fitted effect of over 55% in size
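Chicken DT40 Tdp1-/- cells stably complemented with human TDP1 were seeded at 400 cells/well in medium containing 20 nM camptothecin, exposed to pin-transferred compounds, and grown at 37 °C for at least 48 hr. Viability was read as ATP luminescence.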
TDP1 inh: qHTS Assay for Inhibitors of Tyrosyl-DNA Phosphodiesterase (TDP1); Tyrosyl-DNA phosphodiesterase 1 (Homo sapiens), Q9NUW8; recombinant TDP1, AlphaScreen DNA substrate cleavage; Potency, µM (highest dose often 130 µM), for the others: top-dose activity change, negative = inhibition, actives largely listed as inhibitors; 350,000 tested, 0.28% active; AID 485290, 2010; further: nearly all actives have a fitted effect of over 40% in size
Target sequence (Q9NUW8 whole entry, looked up): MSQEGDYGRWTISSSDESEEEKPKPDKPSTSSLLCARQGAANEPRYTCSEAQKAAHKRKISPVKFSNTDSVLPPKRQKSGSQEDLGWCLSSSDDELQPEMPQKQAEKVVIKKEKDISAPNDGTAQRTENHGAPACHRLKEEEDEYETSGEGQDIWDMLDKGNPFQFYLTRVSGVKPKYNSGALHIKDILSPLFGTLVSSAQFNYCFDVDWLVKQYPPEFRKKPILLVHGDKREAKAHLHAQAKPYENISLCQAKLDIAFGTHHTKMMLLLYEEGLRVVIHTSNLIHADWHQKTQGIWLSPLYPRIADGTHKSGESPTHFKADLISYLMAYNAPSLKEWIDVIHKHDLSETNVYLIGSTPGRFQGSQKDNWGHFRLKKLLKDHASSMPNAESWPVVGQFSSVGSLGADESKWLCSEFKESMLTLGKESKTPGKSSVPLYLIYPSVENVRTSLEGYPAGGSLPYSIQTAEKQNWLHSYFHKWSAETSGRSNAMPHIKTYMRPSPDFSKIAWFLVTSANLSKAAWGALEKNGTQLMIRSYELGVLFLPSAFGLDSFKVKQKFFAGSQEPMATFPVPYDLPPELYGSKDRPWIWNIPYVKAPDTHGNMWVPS
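Tdp1 1 nM final; 15 min RT w/ cpd; substrate 15 nM, 5 min; beads 10 ug/ml, 10 min; AlphaScreen read. Neg ctrl: no enzyme.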
RORg inh: qHTS for inhibitors of ROR gamma transcriptional activity | 310,000 tested, 5.4% active | Nuclear receptor ROR-gamma (Mus musculus), P51450 | Drosophila S2 Gal4-RORgamma UAS-luciferase reporter, 20 h | Potency, µM (top dose mostly 53.6 µM), without a hit: at the top dose activity change, negative = inhibition, usual class: inhibitors | AID 2551, 2010; further: nearly all actives have a fitted effect of over 60% in size
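Read-out: Photinus luciferase luminescence; inhibitors lower reporter signal. Insect Schneider cells with Gal4-ROR gamma fusion under metallothionein promoter, UAS reporter; 700 uM final copper sulfate induction, 20 hr, ambient temperature.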
Gal4-VP16 FLuc: VP16 counterscreen qHTS for inhibitors of ROR gamma transcriptional activity; 310,000 tested, 3.5% active; Potency, µM (titrated, usually from 53.6 µM), inactives show at the highest dose activity, negative = inhibition, actives largely listed as inhibitors; Drosophila S2 Gal4-VP16 UAS-luciferase, luminescence, 20 h;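 further: Gal4-VP16 expression switched on by copper sulfate through the metallothionein promoter; nearly all actives have a fitted effect of over 50% in size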
TDP1 cell noCPT: qHTS for Inhibitors of human tyrosyl-DNA phosphodiesterase 1 (TDP1): qHTS in cells in absence of CPT; 420,000 tested, 15% active; DT40 Tdp1-/- hTDP1 cells, no CPT, ATP luminescence, 48 h; Potency, µM (titrated, usually from 46.2 µM), without a hit: top-dose activity change, negative = growth inhibition, usual class: inhibitors; further: nearly all actives have a fitted effect of over 55% in size
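Stably hTDP1-transfected Tdp1-null chicken DT40 cells were treated with library compounds minus camptothecin and grown for at least 48 hr at 37 °C, after which cellular ATP was quantified by luminescence.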
An asterisk follows results filed as active; ? = inconclusive; . = no result given; [ ] = dose if it differs, or a comment. The call rests on the fitted dose curve; in most records, active means well fitted curve in the direction sought with a large enough effect; inconclusive means small, poorly fitted or top-dose-only effect, or another doubt; inactive means no such curve, though single readings can be large; an effect the other way counts as inactive or inconclusive. On the % scale 0 is the no-effect control and ±100 the full control effect; potency means the concentration at half of the fitted maximal effect.

SMILES	DT40 TDP1 CPT	TDP1 inh	RORg inh	Gal4-VP16 FLuc	TDP1 cell noCPT
CO/C(N)=C(\C#N)N=Cc1ccccc1Cl	17.0%	1.3%	18.5%	-11.9%	-0.1%
Cc1ccc(-c2csc(NC(=S)NC(=O)c3cccs3)n2)cc1	?	-2.7%	2µM*	-0.2%	-27.6%
COc1ccccc1C1CN(Cc2cccc3nccnc23)Cc2ccccc2O1 (configuration not stated)	-10.8%[9.04 µM]	.	.	.	-5.7%
CCc1ccc(-n2c(=O)c3c4c(sc3n(CC(=O)c3ccc(Cl)cc3)c2=O)CCC4)cc1	2.59µM*	-2.7%	.	.	2.59µM*
CN(Cc1ccccc1)S(=O)(=O)c1ccc(Cl)c(C(=O)NCCc2ccccn2)c1	16.4µM*	5.1%	9.5%	6.5%	?
CC1CCCCC1NC(=O)CCNS(=O)(=O)c1ccc2c(c1)CCC(=O)N2 (configuration not stated)	-18.6%	-0.3%	3.3%	-3.6%	-5.2%
O=C(NC1CCN(C(=O)NCc2ccccc2)CC1)c1ccc(F)cc1	-1.6%	-3.3%	-20.6%	2.5%	-11.6%
CCCCC[C@@H](C)N1C[C@@H](COCc2ccccc2)Oc2cc(N3CCC[C@H]3C(N)=O)ccc2S1(=O)=O	?	.	.	.	16.4µM*
CC(=O)Nc1cccc(NC(=O)C(=O)NCC(c2ccco2)N2CCc3ccccc3C2)c1 (configuration not stated)	16.4µM*	.	.	.	23.1µM*
CCOC(=O)c1c(C)[nH]c(C)c1C(=O)COC(=O)c1ccc(Cl)c(S(N)(=O)=O)c1	-111.6%	4.9%	?	11.3%	?
N#Cc1ccc(Cn2c(-c3ccc(F)cc3)noc2=O)cc1	-20.9%	.	-4.7%	-0.1%	-1.8%
O=NNc1nc2ccccc2n1Cc1ccccc1	4.61µM*	.	1.78µM*	2.82µM*	2.31µM*
Cc1c(CNCCc2ccc(Cl)cc2)c(C(=O)O)c(C)n1Cc1ccccc1	?	7.7%	7.6%	4.0%	?
C#CCOCCOCCOCCNc1nc(N2CCN(C(=O)[C@H](CCCN=C(N)N)n3cc(C(N)[C@@H](C)CC)nn3)CC2)nc(N2CCN(C(=O)[C@H](CCC(=O)O)n3cc([C@@H](N)CCCCN)nn3)CC2)n1 (some centres not stated)	-3.5%	4.4%	.	.	19.7%
CC(=O)Oc1ccccc1C1OCCN1C(C)=O (configuration not stated)	0.8%	1.1%	-4.6%	-3.2%	-1.5%
CC(C)C1C(=O)N(Cc2cn(CCC3OCCCO3)nn2)CCS(=O)(=O)N1Cc1ccc(-c2ccc(Cl)cc2)cc1 (configuration not stated)	?	.	.	.	23.1µM*
COc1ccc(NC(=O)c2noc3c2CSc2ccccc2-3)cc1Cl	-5.3%	11.4%	.	.	1.6%
Cc1c(C)c2c(c(C)c1O)CCC(C)(CCCC(C)CCCC(C)CCCC(C)C)O2 (configuration not stated)	-3.1%	8.5%[56.1 µM]	-7.5%	4.0%	-1.5%
C=C[C@H](CC(C)C)N(Cc1ccccc1)S(=O)(=O)N(Cc1ccccc1)[C@@H](C=C)CC(C)C	13µM*	-4.0%	.	.	14.6µM*
O=C(Cn1ncc2c1-c1ccccc1OC2)N1CCN(c2ccccc2F)CC1	?	-2.0%	.	.	18.4µM*
CSc1ccc(CNC(=O)CCn2c(=O)c3cccn3c3ccc(F)cc32)cc1	?	2.6%	.	.	?
COc1ccc(CNC(=O)C(C)n2ccc3cc(S(=O)(=O)N4CCCC4)ccc32)cc1OC (configuration not stated)	0.291µM*	5.6%	.	.	0.581µM*
COc1ccc(OC)c(/C=N/NC(=O)c2[nH]nc3c2CCc2ccccc2-3)c1	-26.4%	2.3%	-19.3%	?	-19.9%
Cc1cccc(C)c1NC(=S)N(CCN(C)C)C(C)c1ccccn1 (configuration not stated)	-0.4%	6.9%	-42.9%	1.4%	-17.4%
CC(C)C[C@@H](C)C(=O)N(Cc1ccccc1)c1ccccc1	?	-14.8%	.	.	?
SMILES	DT40 TDP1 CPT	TDP1 inh	RORg inh	Gal4-VP16 FLuc	TDP1 cell noCPT
CCOC(=O)C1(Cc2ccc(Cl)cc2)CCN(C(=O)c2cnc(C)cn2)CC1	?	.	12.3%	0.4%	23.1µM*
NS(=O)(=O)c1ccc2nc(NC(=O)Nc3ccccc3F)sc2c1	?	7.6%	28.7%	9.1%	8.2µM*
COc1ccc(OC)c(CN2CCN(c3ccc(S(=O)(=O)N4CCCC4)cn3)CC2)c1	?	3.6%[56.1 µM]	.	.	?
O=C(O)C1(C(=O)O)CCC2(CCCCC2)CC1	-13.2%	.	.	.	-6.7%
CCn1c2ccccc2c2cc(NC(=O)COc3ccc(OC)cc3)ccc21	?	7.9%	13.8%	4.6%	?
COc1ccc(CCNC(=O)c2cnc3sc(N4CCCCC4)nn3c2=O)cc1OC	23.1µM*	2.6%	.	.	?
COc1cccc(OCC(=O)NN=C2c3ccccc3-c3ccccc32)c1	-26.6%	4.0%	-44.4%	-6.3%	?
CCc1ccc2ncc3c(-c4ccccc4)nn(-c4ccccc4)c3c2c1	?	-7.0%	.	.	13µM*
CCCOc1ccc(F)cc1-c1cc(C(=O)Nc2cc(OC)c(OC)c(OC)c2)[nH]n1	8.2µM*	.	.	.	14.6µM*
Cn1c(SCC(=O)Nc2ccccc2)nc2ccccc2c1=O	2.91µM*	.	?	?	?
COc1ccc(NC(=O)CCCNS(=O)(=O)c2cccs2)cc1	5.1%	2.1%	32.4%	1.8%	-28.9%
Cc1ccccc1C(=O)NC1(C(F)(F)F)N=C(c2ccccc2)N(Cc2ccccc2)C1=O (configuration not stated)	23.1µM*	-3.2%	.	.	23.1µM*
Cc1cc(C(=O)COc2cccnc2[N+](=O)[O-])c(C)n1Cc1cccs1	?	2.5%	9.2%	-2.6%	?
COc1ccc(N2CCN(C(=O)c3ccc(-c4ccccc4)cc3)CC2)cc1	1.1%	.	25.2%	-4.9%	-1.6%
COc1ccc(-c2nnc(SCC(=O)NCC3CCCO3)o2)cc1 (configuration not stated)	-15.4%	1.4%	12.6µM*	?	14.6%
Cc1ccc2nc(Nc3nc(C)cc(-c4ccccc4)n3)[nH]c(=O)c2c1	20.6µM*	-1.3%	-23.2%	-9.2%	14.6µM*
COc1ccc(C2=NN(C(C#N)c3ccc(OC)c(OC)c3)C(c3ccccc3)C2)cc1 (configuration not stated)	?	10.1%	?	?	20.6µM*
Cc1ccc(N(CC(=O)NCc2ccc(F)cc2)C(=O)c2csnn2)cc1C	?	0.0%	?	?	-4.2%
COc1ccc(C(C)n2c(C)c3c(C)nnc(C)c3c2C)cc1 (configuration not stated)	14.6µM*	5.7%	-24.9%	0.0%	23.1µM*
CCOc1ccc(S(=O)(=O)N2CCN(Cc3ccccc3)CC2)cc1	-12.7%	.	-3.0%	-13.7%	-12.5%
CCN(CC)C(=O)CSc1nnc(-c2cc3ccccc3cc2O)n1CC	0.92µM*	-4.8%	-1.6%	0.8%	9.2µM*
